# Test results as given in the supplement of paper PMC8866396.
# ± gives the standard deviation of the averaged measurements.
# What was measured:
# [1] = system: IL-6-GFP PC-9GR; experiment: cell viability (CCK-8 OD) relative to DMSO control (fraction of control); higher = more viable cells; conditions: compound concentration: 10 uM; treatment time: 48 h
# Method in brief: (§1)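 PC-9 and PC-9GR lung cancer cells overexpressing IL-6-GFP from a lentiviral construct were plated at 3000 cells/well in 96-well plates. Each compound from a purchased 510-compound library was added at a final 10 μM for 48 h, with a parallel plate set used for GFP imaging. Viability was measured by CCK-8 absorbance and expressed as each well's optical density divided by the vehicle (DMSO) control well, from two independent replicates.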
# [2] = system: IL-6-GFP PC-9; experiment: as above; conditions: compound concentration: 10 uM; treatment time: 48 h
# Method in brief: as §1
SMILES,cell viability [1],cell viability [2]
CC(=O)OC1(C(C)=O)CCC2C3CC(C)C4=CC(=O)C=CC4(C)C3(F)C(O)CC21C (stereo not given) [Fluorometholone Acetate],0.701 ± 0.05,0.947 ± 0.087
CONC(=O)Nc1ccc(-c2sc3c(c2CN(C)C)c(=O)n(-c2ccc(OC)nn2)c(=O)n3Cc2c(F)cccc2F)cc1 [Relugolix],1.41 ± 0.42,1.01 ± 0.17
"C/C=C1/C2C=C(C)CC1(N)c1ccc(=O)[nH]c1C2 (single isomer, unassigned; (-)) [(-)-Huperzine A (HupA)]",1.17 ± 0.37,1.29 ± 0.053
CCC1(O)C(=O)OCc2c1cc1n(c2=O)Cc2cc3c(CN(C)C)c(O)ccc3nc2-1 (stereo not given) [Topotecan],0.333 ± 0.19,0.3428 ± 0.0013
CC1CCN(C(=O)CC#N)CC1N(C)c1ncnc2[nH]ccc12.O=C(O)CC(O)(CC(=O)O)C(=O)O (stereo not given),1.2 ± 0.23,1.26 ± 0.04
COc1cccc2c1C(=O)c1c(O)c3c(c(O)c1C2=O)CC(O)(C(=O)CO)CC3OC1CC(N)C(OC2CCCCO2)C(C)O1 (stereo not given) [Pirarubicin],0.33 ± 0.12,0.208 ± 0.13
O=NN(CCCl)C(=O)NC1CCCCC1 [Lomustine],1.05 ± 0.07,0.9506 ± 0.0079
COc1nc2ccc(Br)cc2cc1C(c1ccccc1)C(O)(CCN(C)C)c1cccc2ccccc12 (stereo not given) [Bedaquiline],0.849 ± 0.0096,0.85 ± 0.17
Cc1nc(Nc2ncc(C(=O)Nc3c(C)cccc3Cl)s2)cc(N2CCN(CCO)CC2)n1.O [Dasatinib Monohydrate],0.687 ± 0.054,0.488 ± 0.059
COc1c2occc2c(OC)c2c(=O)cc(C)oc12 [Khellin],0.831 ± 0.16,0.888 ± 0.17
Cl.N=C1CCCN1Cc1[nH]c(=O)[nH]c(=O)c1Cl.O=c1[nH]c(=O)n(C2CC(O)C(CO)O2)cc1C(F)(F)F.O=c1[nH]c(=O)n(C2CC(O)C(CO)O2)cc1C(F)(F)F (stereo not given),0.556 ± 0.067,0.812 ± 0.28
CC/C(=C(/CC)c1ccc(O)cc1)c1ccc(O)cc1 [Diethylstilbestrol],1.13 ± 0.038,1.18 ± 0.19
CC(C)OC(=O)CCC/C=C\CC1C(O)CC(O)C1CCC(O)CCc1ccccc1 (stereo not given) [Latanoprost],0.776 ± 0.15,1 ± 0.26
CNCC(O)c1ccc(O)c(O)c1.O=C(O)C(O)C(O)C(=O)O (stereo not given) [Epinephrine bitartrate],1.17 ± 0.15,1.2 ± 0.022
CN(C)C(=O)c1cc2cnc(Nc3ccc(N4CCNCC4)cn3)nc2n1C1CCCC1 [Ribociclib (LEE011)],1.29 ± 0.4,1.01 ± 0.029
Cl.Clc1ccc(CCCOCCCN2CCCCC2)cc1 [Pitolisant hydrochloride],0.916 ± 0.11,1.13 ± 0.28
CCOc1ccc(Cc2cc(C3OC(CO)C(O)C(O)C3O)ccc2Cl)cc1 (stereo not given) [Dapagliflozin],1.37 ± 0.23,1.74 ± 0.67
CCCCNC(=O)NS(=O)(=O)c1ccc(C)cc1 [Tolbutamide],1.13 ± 0.081,1.2 ± 0.16
CCCCC1(COC(=O)CCC(=O)O)C(=O)N(c2ccccc2)N(c2ccccc2)C1=O [Suxibuzone],0.768 ± 0.21,1.07 ± 0.21
CC1=C(/C=C/C(C)=C/C=C/C(C)=C/C(=O)Nc2ccc(O)cc2)C(C)(C)CCC1 [Fenretinide],0.47 ± 0.12,0.449 ± 0.14
